Measurements as given in PubChem BioAssay (NCATS).
Inconclusive results are not listed. The source made the active and inactive calls. Calls follow the shape of the dose curve; as a rule, active = well fitted cell-killing curve with a large enough effect; inconclusive = small, poorly fitted or top-dose-only effect, or effect the other way; inactive = no such curve, though single readings can be large or run the other way.

Assay: Quantitative High-Throughput drug screen in 47 multiple myeloma cell lines against the NCATS MIPE library collection: MMM1_PLB cell viability assay (AID 1918976); also: nearly all actives have a fitted effect of over 35% in size
Conditions: MMM1 myeloma cells viability, CellTiter-Glo, 48 h
Source text: PI: Beverly A. Mock Ph.D.
Laboratory of Cancer Biology and Genetics,
Center for Cancer Research, National Cancer Institute,
National Institute of Health, Bethesda, Maryland
Drug resistance and disease progression are common in multiple myeloma (MM) patients, underscoring the need for new therapeutic combinations. […] We hypothesized that effective combinations would reduce MYC expression and enhance p16 activity. […] These preclinical data identify potentially useful drug combinations for evaluation in drug-resistant MM and reveal potential mechanisms of combined drug sensitivity.
Described herein is the primary MIPE qHTS used to cherrypick compounds. Validated compounds were then further tested for potential synergistic activiy.
[1] Peat TJ, Gaikwad SM, Dubois W, Gyabaah-Kessie N, Zhang S, Gorjifard S, Phyo Z, Andres M, Hughitt VK, Simpson RM, Miller MA, Girvin AT, Taylor A, Williams D, D'Antonio N, Zhang Y, Rajagopalan A, Flietner E, Wilson K, Zhang X, Shinn P, Klumpp-Thomas C, McKnight C, Itkin Z, Chen L, Kazandijian D, Zhang J, Michalowski AM, Simmons JK, Keats J, Thomas CJ, Mock BA. Drug combinations identified by high-throughput screening promote cell cycle transition and upregulate Smad pathways in myeloma. Cancer Lett. 2023 Aug 1;568:216284. doi: 10.1016/j.canlet.2023.216284. Epub 2023 Jun 24. PMID: 37356470; PMCID: PMC10408729.
SEQUENCE No. (e.g., 1, 2, 3, etc.); […] (e.g., Cells, Incubation, Reagent, etc.); VALUE and DESCRIPTION.
1; Cells; 5 uL; white, solid bottom 1536-well Greiner assay plate.
2; Compounds; 23 nL; Kalypsis pin tool (Wako USA) equipped with a 1536-well pin head to transfer to the assay plates.
3; Incubation; 48 hours; 37C incubation.
4; Reagent;5uL; CellTiter Glo (Promega).
5; Detector; 425V; Luminescence; Viewlux PerkinElmer.
NOTES (numbers refer to Sequence numbers above)
1. The cell-based screening methods employed in this study were like those previously published. Briefly, the corresponding myeloma cell lines were screened in 1,536-well plates with 500 cells, 5-uL per well for inhibition of cell viability (assessed by measuring ATP levels with CellTiterGlo).
2. NCATS MIPE 4.0 library of approved and investigational drugs were added using the Kalypsis pin tool. Wells treated with DMSO only for 100% viability and media only for 0% viability were used as controls.
3. The assay plates were covered and incubated for 48 hours in a 37C, 5% CO2 incubator with controlled humidity.
4. After 48 hours, CellTilter-GloTM luminescent substrate mix (Promega) reagent was added to the assay plate and plates we incubated for 5 min at room temperature.
5. Signal was measured as median relative luminescence units on a ViewLux (PerkinElmer) multiplate reader.
[1] Heske CM, Davis MI, Baumgart JT, Wilson K, Gormally MV, Chen L, Zhang X, Ceribelli M, Duveau DY, Guha R, Ferrer M, Arnaldez FI, Ji J, Tran HL, Zhang Y, Mendoza A, Helman LJ, Thomas CJ. Matrix Screen Identifies Synergistic Combination of PARP Inhibitors and Nicotinamide Phosphoribosyltransferase (NAMPT) Inhibitors in Ewing Sarcoma. Clin Cancer Res. 2017 Dec 1;23(23):7301-7311. doi: 10.1158/1078-0432.CCR-17-1121. Epub 2017 Sep 12. PMID: 28899971; PMCID: PMC6636827.
Potency is read from the fitted curve at half-maximal effect.

| SMILES | Potency |
| --- | --- |
| COC1(CS(=O)c2ccccc2)CCN(CCc2c[nH]c3ccc(F)cc23)CC1 (stereo not given) | 3.72 µM (active) |
| Fc1ccc(C(OCCN2CCN(CCCc3ccccc3)CC2)c2ccc(F)cc2)cc1 | 14.8 µM (active) |
| C[C@@H]1[C@@H](CC(C[C@H]2O[C@@H]3O[C@]4(C)CC[C@@H]5[C@H](C)CC[C@@H]([C@H]2C)[C@@]35OO4)C[S+](=O)([O-])c2ccc(COC(=O)N(C)C)cc2)O[C@@H]2O[C@]3(C)CC[C@H]4[C@H](C)CC[C@@H]1[C@@]24OO3 (stereo not given in full) | 0.148 µM (active) |
| N[C@@H](Cc1ccc(N(CCCl)CCCl)cc1)C(=O)O | 4.69 µM (active) |
| CN(C)CCc1ccc(O)cc1 | 1.66 µM (active) |
| CNC(=O)N1N=C(c2ccc(N)cc2)c2cc3c(cc2CC1C)OCO3 (stereo not given) | 14.8 µM (active) |
| Cc1sc2c(c1C)C(c1ccc(Cl)cc1)=N[C@@H](CC(=O)OC(C)(C)C)c1nnc(C)n1-2 | 1.05 µM (active) |
| COC[C@H]1OC(=O)c2coc3c2[C@@]1(C)C1=C(C3=O)C2CCC(=O)[C@@]2(C)C[C@H]1OC(C)=O (stereo not given in full) | 2.64 µM (active) |
| CC1=C2C[C@@H]3[C@@H](CC=C4C[C@@H](O)CC[C@@]43C)[C@@H]2CC[C@]12O[C@H]1C[C@H](C)CN[C@H]1[C@H]2C | 9.35 µM (active) |
| Cn1c(CCCC(=O)O)nc2cc(N(CCCl)CCCl)ccc21 | 10.5 µM (active) |
| C[C@@H]1[C@@H](C(=O)C[C@H]2O[C@@H]3O[C@]4(C)CC[C@@H]5[C@H](C)CC[C@@H]([C@H]2C)[C@@]35OO4)O[C@@H]2O[C@]3(C)CC[C@H]4[C@H](C)CC[C@@H]1[C@@]24OO3 | 0.418 µM (active) |
| C#CCN(C)[C@H](C)Cc1ccccc1 | 2.96 µM (active) |
| COc1ccc2c(c1OC)CN1CCc3cc4c(cc3C1C2)OCO4 (stereo not given) | 26.4 µM (active) |
| CN(C)[C@@H]1C(=O)C(C(N)=O)=C(O)[C@@]2(O)C(=O)C3=C(O)c4c(O)cccc4[C@@](C)(O)[C@H]3C[C@@H]12 | 8.33 µM (active) |
| C=C(C)[C@H]1Cc2c(ccc3c2O[C@@H]2COc4cc(OC)c(OC)cc4[C@@H]2C3=O)O1 | 0.166 µM (active) |
